Compounds with a hit are over-represented: about 19% of the library has one in this group of screens.
TDP1 cell noCPT: qHTS for Inhibitors of human tyrosyl-DNA phosphodiesterase 1 (TDP1): qHTS in cells in absence of CPT. Potency, µM (series often up to 46.2 µM), for inactives: at the top dose activity change, negative = growth inhibition, actives largely listed as inhibitors. hit rate 15% among 420,000. DT40 Tdp1-/- hTDP1 cells, no CPT, ATP luminescence, 48 h; further: nearly all actives have a fitted effect of over 55% in size
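DT40 Tdp1-/-;hTDP1 cells, no CPT (DMSO vehicle only), 400 cells/well; compounds pin-transferred; ≥48 hr, 37 °C; CellTiter-Glo 30 min RT dark, luminescence read.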
HT1080 IDH1KD tx: HT-1080 IDH1 knockdown cell toxicity (counter line) | hit rate 2% among 360,000 | HT-1080 IDH1 knockdown viability, ATP luminescence, 48 h | Potency, µM (highest dose often 46.1 µM), for inactives: at the highest dose activity, negative = toxicity, actives largely listed as cytotoxic;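 further: 0% = DMSO wells and -100% = cell-free medium wells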
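After a 2 h attachment period, IDH1KD HT-1080 cells took pin-transferred compound for 48 h at 37 °C; ATP-based luminescence after 10 min room-temperature reagent incubation reported viability.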
KB-V1 MDR tox: KB-V1 MDR subline cytotoxicity | Potency, µM (highest dose often 46.1 µM), usual class: cytotoxic | hit rate 3.4% among 400,000 | AID 1347076 | KB-V1 MDR cells viability, CellTiter-Glo, 72 h; further: nearly all actives have a fitted effect of over 60% in size
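Cells of the MDR subline KB-V1 are plated, dosed with compound at multiple concentrations, and incubated 72 h at 37 degrees C; CellTiter-Glo is then added and luminescence read after 10 min.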
HT1080-NT tox: kills 2HG-producing HT-1080-NT fibrosarcoma cells. hit rate 1.6% among 360,000. HT-1080-NT fibrosarcoma viability, CellTiter-Glo ATP luminescence, 48 h. Potency, µM (top dose mostly 46.1 µM), inactives show at the highest dose activity, negative = less viability, most hits filed as cytotoxic;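 further: NT is the 2HG producing partner of a matched IDH1 knockdown line; 0% = DMSO-treated cells and -100% = media-only wells without cells; nearly all actives have a fitted effect of over 55% in size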
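Read-out is CellTiter-Glo luminescence after 10 minutes at room temperature, following 48 hours' compound treatment of HT-1080-NT cells (750 cells/well, RPMI, 5% FBS, 37 degrees C).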
DT40 TDP1 CPT: DT40-hTDP1 cell growth loss with CPT; chicken DT40 Tdp1-/-;hTDP1 cells + 20 nM CPT, ATP luminescence, 48 h; Potency, µM (titrated, usually from 46.2 µM), for inactives: at the highest dose activity change, negative = growth inhibition, hits mostly inhibitors; hit rate 12% among 420,000; further: nearly all actives have a fitted effect of over 55% in size
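Cell growth measured by CellTiter-Glo luminescence after a minimum 48 h, 37 C compound exposure with 20 nM CPT in Tdp1-knockout DT40 cells stably expressing hTDP1, seeded 400/well; qHTS titration format.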
KB-3-1 tox: kills parental KB-3-1 adenocarcinoma cells | KB-3-1 viability, CellTiter-Glo ATP luminescence, 72 h | Potency, µM (top dose mostly 46.1 µM), most hits filed as cytotoxic | hit rate 1.4% among 400,000 | AID 1347075; further: nearly all actives have a fitted effect of over 60% in size
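Here the drug-naive KB-3-1 line serves as comparator for MDR sub-line selectivity; cells received compound titrations, 72 h at 37 °C, then CellTiter-Glo readout.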
The depositor's hits bear a star; [ ] = dose if it differs, or a comment. The call rests on the fitted dose curve; in most records, active means well fitted curve in the direction sought with a large enough effect; inconclusive means small, poorly fitted or top-dose-only effect, or another doubt; inactive means no such curve, though single readings can be large; an effect the other way counts as inactive or inconclusive. Unless noted, on the % scale 0 is the no-effect control and ±100 the full control effect; potency means the concentration at half of the fitted maximal effect.

What do the screens show for `O=[N+]([O-])c1ccc(/C=N/NC(=S)Nc2ccccc2F)o1`?
TDP1 cell noCPT: inconclusive; HT1080 IDH1KD tx: 15%; KB-V1 MDR tox: inactive; HT1080-NT tox: 29%; DT40 TDP1 CPT: -10%; KB-3-1 tox: inactive

How did COc1cccc(NC(=O)CSc2nc3c(sc4ccccc43)c(=O)n2CCN(C)C)c1 do in these assays?
TDP1 cell noCPT: inconclusive; HT1080 IDH1KD tx: -10%; KB-V1 MDR tox: inactive; HT1080-NT tox: 2%; DT40 TDP1 CPT: 15µM*; KB-3-1 tox: inactive

How did Cc1cc(NC(=O)c2ccccc2NS(=O)(=O)c2c(C)c(C)cc(C)c2C)no1 do in these assays?
TDP1 cell noCPT: inconclusive; HT1080 IDH1KD tx: 9%[9.24 µM]; KB-V1 MDR tox: inactive; HT1080-NT tox: -9%; DT40 TDP1 CPT: inconclusive; KB-3-1 tox: inactive

How did O=c1cc(/C=C/c2ccc([N+](=O)[O-])cc2)c2ccccc2[nH]1 do in these assays?
TDP1 cell noCPT: -6%; KB-V1 MDR tox: inactive; DT40 TDP1 CPT: -20%; KB-3-1 tox: inactive

What do the screens show for `O=C(Nc1ccc(F)cc1)Nc1nnc(-c2ccncc2)s1`?
TDP1 cell noCPT: 21µM*; HT1080 IDH1KD tx: -2%; KB-V1 MDR tox: inactive; HT1080-NT tox: -24%; DT40 TDP1 CPT: inconclusive; KB-3-1 tox: inactive

How did COC(=O)c1c(C)[nH]c(C(=O)OC(C)C(=O)NC2CCCCC2C)c1C (stereo unspecified) do in these assays?
TDP1 cell noCPT: inconclusive; HT1080 IDH1KD tx: -13%; KB-V1 MDR tox: inactive; HT1080-NT tox: -13%; DT40 TDP1 CPT: 12µM*; KB-3-1 tox: inactive

How did Cc1[nH]c(=O)[nH]c(=O)c1S(=O)(=O)Nc1ccc(Br)cc1F do in these assays?
TDP1 cell noCPT: 1%; HT1080 IDH1KD tx: 10%; KB-V1 MDR tox: inactive; HT1080-NT tox: -1%; DT40 TDP1 CPT: 0%; KB-3-1 tox: inactive

What do the screens show for `CCOc1cc(NC(=O)c2ccccn2)c(OCC)cc1NC(=O)c1cccc(C)c1`?
TDP1 cell noCPT: 1.8µM*; HT1080 IDH1KD tx: 2%; KB-V1 MDR tox: inactive; HT1080-NT tox: 1%; DT40 TDP1 CPT: 4.1µM*; KB-3-1 tox: inactive

How did O=C(Nc1ccc(Cl)c(Cl)c1)Nc1ccccc1C(=O)O do in these assays?
TDP1 cell noCPT: -15%; HT1080 IDH1KD tx: inconclusive; KB-V1 MDR tox: 15µM*; HT1080-NT tox: inconclusive; DT40 TDP1 CPT: -10%; KB-3-1 tox: inconclusive

How did Cc1ccc(CN2C(=O)C3(c4ccccc42)N(c2cccc(C(F)(F)F)c2)C(=O)CS3(=O)=O)cc1 (stereo unspecified) do in these assays?
TDP1 cell noCPT: inconclusive; KB-V1 MDR tox: inactive; DT40 TDP1 CPT: inconclusive; KB-3-1 tox: inactive

What do the screens show for `CCN(CCCNC(=O)C1CCC(=O)N1Cc1ccccc1Cl)c1cccc(C)c1` (stereo unspecified)?
TDP1 cell noCPT: 23µM*; HT1080 IDH1KD tx: -3%; KB-V1 MDR tox: 6.5µM*; HT1080-NT tox: -4%; DT40 TDP1 CPT: 16µM*; KB-3-1 tox: inactive

How did Cc1ccc(/C=N/n2c(-c3ccc(Cl)cc3)n[nH]c2=S)s1 do in these assays?
TDP1 cell noCPT: 16µM*; HT1080 IDH1KD tx: -5%; KB-V1 MDR tox: inactive; HT1080-NT tox: 3%; DT40 TDP1 CPT: inconclusive; KB-3-1 tox: inactive

What do the screens show for `COc1ccc(OCc2nc(-c3ccc(OC)c(OC)c3)no2)cc1`?
TDP1 cell noCPT: inconclusive; KB-V1 MDR tox: inactive; DT40 TDP1 CPT: 16µM*; KB-3-1 tox: inactive

How did O=C1Cc2ccccc2C(=O)N1 do in these assays?
TDP1 cell noCPT: 1.2µM*; HT1080 IDH1KD tx: 5%; KB-V1 MDR tox: inactive; HT1080-NT tox: 7%; DT40 TDP1 CPT: 1.5µM*; KB-3-1 tox: inactive

How did O=C(c1cc(C(F)(F)F)cc(C(F)(F)F)c1)N1CCC[C@@]2(CCN(Cc3nccs3)C2)C1 do in these assays?
TDP1 cell noCPT: -29%; DT40 TDP1 CPT: 14%

What do the screens show for `CCc1nc2ccc(C(=O)NCc3ccc4c(c3)OCO4)cn2c1N(CC)CCOC`?
TDP1 cell noCPT: inconclusive; HT1080 IDH1KD tx: 6%; KB-V1 MDR tox: inactive; HT1080-NT tox: 9%; DT40 TDP1 CPT: inconclusive; KB-3-1 tox: inactive

What do the screens show for `CCC(Oc1ccc(F)cc1)C(=O)Nc1c(C(=O)c2ccc(C)cc2)oc2ccccc12` (stereo unspecified)?
TDP1 cell noCPT: -23%; DT40 TDP1 CPT: -10%

How did N#CCCn1c2ccccc2c2nc3ccccc3nc21 do in these assays?
TDP1 cell noCPT: 9.2µM*; HT1080 IDH1KD tx: -3%; KB-V1 MDR tox: inactive; HT1080-NT tox: -4%; DT40 TDP1 CPT: inconclusive; KB-3-1 tox: inactive

Results for O=C(NNc1cccc(Cl)n1)c1ccc(Cl)cc1Cl ?
TDP1 cell noCPT: 2%; HT1080 IDH1KD tx: 2%; KB-V1 MDR tox: inactive; HT1080-NT tox: -1%; DT40 TDP1 CPT: 0%; KB-3-1 tox: inactive

Results for COC(=O)c1ccc(/C=C/c2c(-c3ccc(OC)cc3)oc3ccccc23)cc1 ?
TDP1 cell noCPT: 18µM*; HT1080 IDH1KD tx: -1%; KB-V1 MDR tox: inactive; HT1080-NT tox: 1%; DT40 TDP1 CPT: 18µM*; KB-3-1 tox: inactive

How did COc1ccccc1CNC(=O)COC(=O)c1ccc(C)c(S(=O)(=O)N2CCCCC2)c1 do in these assays?
TDP1 cell noCPT: 9%; HT1080 IDH1KD tx: 11%; KB-V1 MDR tox: inactive; HT1080-NT tox: 6%; DT40 TDP1 CPT: -3%; KB-3-1 tox: inactive

Results for O=C(N/N=C/c1cccc([N+](=O)[O-])c1)c1cccc2cc[nH]c12 ?
TDP1 cell noCPT: -26%; HT1080 IDH1KD tx: -4%; KB-V1 MDR tox: inactive; HT1080-NT tox: -9%; DT40 TDP1 CPT: -12%; KB-3-1 tox: inactive

Results for CCC(C)NCC(=O)Nc1cc(S(=O)(=O)N(CC)c2ccccc2)ccc1Cl (stereo unspecified) ?
TDP1 cell noCPT: 23µM*; HT1080 IDH1KD tx: -12%; KB-V1 MDR tox: inactive; HT1080-NT tox: -20%; DT40 TDP1 CPT: 21µM*; KB-3-1 tox: inconclusive

Results for Fc1ccc(C2CC(c3cccs3)=NN2C(=S)Nc2ccccc2)cc1 (stereo unspecified) ?
TDP1 cell noCPT: inconclusive; HT1080 IDH1KD tx: -4%; KB-V1 MDR tox: 21µM*; HT1080-NT tox: 7%; DT40 TDP1 CPT: inconclusive; KB-3-1 tox: inactive

Assay outcomes (PubChem)
